BAZ2B inh: inhibitors of human BAZ2B bromodomain | Q9UIF8 | AlphaScreen BAZ2B-H3K14Ac peptide displacement | Potency, µM (series often up to 114 µM), usual class: inhibitors | 360,000 compounds, 4.4% hits | AID 504333; also: nearly all actives have a fitted effect of over 60% in size
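Complex of BAZ2B and biotin-H3K14Ac (50 nM apiece) forms over 30 min at RT, then faces library compounds up to 110 uM for another 30 min; AlphaScreen beads added, 20 min dark incubation, luminescence read.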
G9a block: blocks human histone lysine methyltransferase G9a; AID 504332; Q96KQ7; G9a H3K9 monomethylation, AlphaScreen, 2 h; Potency, µM (doses to about 102 µM), usual class: inhibitors; 350,000 compounds, 8.8% hits; also: nearly all actives have a fitted effect of over 75% in size
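Enzyme 20 nM + cpd, 15 min RT; add b-H3K9 pep 500 nM / SAM 20 uM; 2 h RT; anti-H3K9me1 Ab 0.5 ug/mL + SA donor / anti-rabbit acceptor beads 20 ug/mL each, 10 min; AlphaScreen read.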
HP1b binding inh: blocks HP1-beta chromodomain binding to methylated histone tails; P83916; AlphaScreen HP1-beta / biotin-H3K9me3 peptide binding; Potency, µM (titrated, usually from 114 µM), most hits filed as inhibitors; 390,000 compounds, 0.56% hits; AID 540317; also: nearly all actives have a fitted effect of over 70% in size
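HP1-beta protein (50 nM final) preincubated 30 min at room temperature with biotinylated H3(1-18)K9me3 peptide (50 nM) in PBS pH 7.4, 0.01% Tween-20, then compound added for 30 min. AlphaScreen streptavidin donor/nickel chelate acceptor beads (10 ug/mL final), 30 min dark, luminescence read.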
JMJD2A Tudor: JMJD2A Tudor domain (human) inhibition | O75164 | AlphaScreen JMJD2A-Tudor / H3K4me3 peptide binding | Potency, µM (highest dose often 114 µM), usual class: inhibitors | 390,000 compounds, 4.4% hits | AID 504339; also: nearly all actives have a fitted effect of over 50% in size
Target sequence (O75164 whole entry, looked up, the tested form may be a part): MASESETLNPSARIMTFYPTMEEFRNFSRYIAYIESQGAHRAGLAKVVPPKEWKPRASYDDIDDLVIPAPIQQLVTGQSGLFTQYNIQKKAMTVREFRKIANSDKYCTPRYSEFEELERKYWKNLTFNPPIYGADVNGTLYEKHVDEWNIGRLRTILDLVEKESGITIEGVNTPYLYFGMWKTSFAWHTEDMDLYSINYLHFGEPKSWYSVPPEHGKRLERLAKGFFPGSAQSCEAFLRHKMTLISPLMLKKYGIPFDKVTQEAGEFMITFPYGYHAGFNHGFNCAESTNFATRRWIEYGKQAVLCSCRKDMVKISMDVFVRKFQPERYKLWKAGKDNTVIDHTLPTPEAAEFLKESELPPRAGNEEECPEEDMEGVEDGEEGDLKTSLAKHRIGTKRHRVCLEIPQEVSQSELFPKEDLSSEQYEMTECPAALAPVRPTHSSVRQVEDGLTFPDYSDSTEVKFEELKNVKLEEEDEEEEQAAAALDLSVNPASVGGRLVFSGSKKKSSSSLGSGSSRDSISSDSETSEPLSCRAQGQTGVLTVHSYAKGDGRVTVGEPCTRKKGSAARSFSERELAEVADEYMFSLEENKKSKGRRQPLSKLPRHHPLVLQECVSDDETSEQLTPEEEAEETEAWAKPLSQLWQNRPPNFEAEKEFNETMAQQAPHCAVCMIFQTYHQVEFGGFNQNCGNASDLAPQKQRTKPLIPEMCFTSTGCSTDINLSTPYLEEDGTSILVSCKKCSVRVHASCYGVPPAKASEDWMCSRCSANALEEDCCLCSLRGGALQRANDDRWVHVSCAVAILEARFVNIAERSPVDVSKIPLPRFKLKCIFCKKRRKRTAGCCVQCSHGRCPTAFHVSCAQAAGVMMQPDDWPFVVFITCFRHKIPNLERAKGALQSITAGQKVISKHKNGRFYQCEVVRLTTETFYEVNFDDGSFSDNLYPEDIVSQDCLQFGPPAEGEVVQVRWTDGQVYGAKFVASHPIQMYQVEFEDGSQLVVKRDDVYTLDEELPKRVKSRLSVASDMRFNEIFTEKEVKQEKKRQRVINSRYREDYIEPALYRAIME
PLK1 PBD block: PLK1 (human) polo-box domain binding inhibition; P53350; Plk1 PBD binding of FITC phosphopeptide, fluorescence polarization; Potency, µM, usual class: inhibitors; 360,000 compounds, 2.8% hits; AID 720504; also: series mostly up to about 57 µM; nearly all actives have a fitted effect of over 65% in size
Sfp PPTase inh: inhibitors of Bacillus subtilis Sfp phosphopantetheinyl transferase; Q9F4F7; 310,000 compounds, 3.5% hits; Biochemical Sfp PPTase activity, qHTS; Potency, µM, actives largely listed as inhibitors;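 also: the enzyme is Sfp with the accession as filed and its product quenches rhodamine fluorescence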
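After 15 min at room temperature with compound, 15 nM Sfp received 5 uM rhodamine-CoA plus 12.5 uM BHQ-2-ybbR (50 mM Hepes pH 7.6, 10 mM MgCl2). Rate came from the fluorescence difference over 30 min, ex 525/em 598 nm.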
Numbers stand for hits; . = inactive; ? = inconclusive; / = not tested or not shown; [ ] = remark or other dose. Hits are enriched below; roughly 12% of the tested compounds scored in any of these assays. Calls follow the shape of the dose curve; as a rule, active = well fitted curve in the direction sought with a large enough effect; inconclusive = small, poorly fitted or top-dose-only effect, or another doubt; inactive = no such curve, though single readings can be large; an effect the other way counts as inactive or inconclusive.

SMILES	BAZ2B inh	G9a block	HP1b binding inh	JMJD2A Tudor	PLK1 PBD block	Sfp PPTase inh
COc1ccc(-c2nn3c(-c4ccc(F)cc4)nnc3s2)cc1	.	45µM	.	.	.	.
CCc1nn2c(=O)cc(COc3ccc(/C=C4\C(=N)N5N=C(CC(C)C)SC5=NC4=O)cc3)nc2s1	?	.	.	44.7µM	?	.
CC(=O)Nc1ccc(N2CCC(C)CC2)c([N+](=O)[O-])c1	?	?	.	.	.	.
Cc1ccc(C(=O)Oc2csc(=S)n2C(=O)c2ccc(C)cc2)cc1	?	1.1µM	.	?	3µM	45µM
Cc1ccc(N(CC(=O)Nc2ccccc2-c2ccccc2)S(=O)(=O)c2ccccc2)c(C)c1	.	8.9µM	.	.	.	.
O=C(N/N=C/c1ccc(N2CCCCC2)o1)c1ccccc1[N+](=O)[O-]	.	11µM	.	?	.	?
Cc1ccc(S(=O)(=O)N2CC=C(c3c(C)n(C)c4ccccc34)CC2)cc1	?	?	?	?	?	.
COc1cc(/C=C2/SC(=S)N(CC3CCCO3)C2=O)ccc1O (stereo not given)	45µM	28µM	45µM	?	.	?
O=C(Nc1ccc(Cl)cc1Cl)c1n[nH]c(Cn2cncn2)n1	56.2µM	.[12.7 µM]	.	?	.	.
CC1=CC(=C2C=CC(=O)C=C2)C=C(C)N1C	.	.	/	/	/	.
Cc1c(C)n(C)c2ccc(C(=O)NCCc3ccc(Cl)cc3)cc12	.	.	.	.	/	/
CCN(CC)CCN(C(=O)c1ccc(Br)s1)c1nc2cc3c(cc2s1)OCO3	/	50.1µM	.	.	.	.
Cc1ccc(C(=O)Nc2ccc(Cl)cc2C)c(Cl)c1	.	.	.	.	.	.
Cc1no[n+]([O-])c1COc1ccc(/C=C(\C#N)C(N)=O)cc1	.	?	.	.	21µM	.
O=C(/C=C/c1ccccc1)c1ccccn1	.	?	.	.	.	28µM
O=C(c1cccc([N+](=O)[O-])c1)N1CCN(C/C=C/c2ccccc2)CC1	.	.	.	.	.	.
C=CCN(CC=C)C(=S)NC(=O)c1ccc(OC)cc1	?	/	.	.	?	.
Cc1c(NC(=O)c2ncn[nH]2)cccc1-c1nc2ccccc2s1	25.1µM	?	.	?	.	.
CCOc1ccc(/C=C/C2=Cc3c(sc(NC(=O)CSc4n[nH]c(N)n4)c3C#N)C(C)(C)C2)cc1	40µM	?	.	?	.	40µM
O=C(O)c1cccc(-c2ccc(/C=C3/SC(=Nc4ccccc4)N(Cc4cccnc4)C3=O)o2)c1	50µM	32µM	?	45µM	24µM	50µM
CCOC(=O)C1=C(C)NC(C)=C(C(=O)OCC)C1C(=O)OCC(=O)Nc1ccc(NC(C)=O)cc1	/	/	/	/	.	/
c1ccc(CN2CCN(c3nc(N4CCOCC4)c4ccccc4n3)CC2)cc1	/	/	.	.	.	/
N#Cc1nc(Nc2ccc(-c3ccccc3)cc2)nc(NC2CCCC2)n1	/	/	/	.	/	/
CCOC(=O)C1CCCN(C(=O)c2ccc(C)cc2O)C1 (stereo not given)	.	.	.	.	.	.
CN(C)/C=C/C(=O)c1ccc(-c2ccc(Cl)cc2Cl)o1	?	45µM	.	.	.	.
SMILES	BAZ2B inh	G9a block	HP1b binding inh	JMJD2A Tudor	PLK1 PBD block	Sfp PPTase inh
COc1ccc(NS(=O)(=O)c2ccc(OCC(=O)N3CCOCC3)cc2)cc1	.	.	.	.	.	.
C[C@H](NS(=O)(=O)OCC(Cl)(Cl)Cl)C1CC1c1ccccc1 (stereo not given in full)	?	?	.	44.7µM	.	.
CC1=NC(=O)C(N=Nc2cccc(O)c2)N1c1ccccc1 (stereo not given)	20µM	?	?	31.6µM	.	.
C[C@H](CO)N1C[C@H](C)[C@@H](CN(C)C(=O)Nc2ccc3c(c2)OCO3)Oc2c(NC(=O)Nc3ccc4c(c3)OCO4)cccc2C1=O	/	/	.	?	.	/
Cc1cc2c(C)cc(=O)[nH]c2cc1NC(=O)CCl	.	?	.	.	.	.
CN(C)c1ccc(S(=O)(=O)NCC(=O)NCCOc2ccccc2F)cc1[N+](=O)[O-]	.	50µM	.	.	?	/
COc1cccc(CNC(=O)CNS(=O)(=O)c2ccc(Br)s2)c1	.	.	.	.	.	.
Cc1cccc(N2CCN(C(=O)CCS(=O)(=O)c3ccc(Br)cc3)CC2C)c1 (stereo not given)	31.6µM	25.1µM	28.2µM	?	?	.

Source: PubChem
